Columns and labels:
[1] = biological target: Tyrosine-protein kinase Lyn (Homo sapiens) (UniProt P07948); details: at 1 µM
[2] = biological target: Tyrosine-protein kinase Lyn (Homo sapiens) (UniProt P07948); details: at 10 µM
[3] = biological target: Mitogen-activated protein kinase 3 (Homo sapiens) (UniProt P27361); details: at 1 µM
[4] = biological target: Mitogen-activated protein kinase 1 (Homo sapiens) (UniProt P28482); details: at 1 µM
[5] = biological target: Mitogen-activated protein kinase 1 (Homo sapiens) (UniProt P28482); details: at 10 µM
[6] = biological target: Mitogen-activated protein kinase 3 (Homo sapiens) (UniProt P27361); details: at 10 µM
[7] = biological target: MAP kinase-activated protein kinase 2 (Homo sapiens) (UniProt P49137); details: at 1 µM
Chain of MAP kinase-activated protein kinase 2 (Homo sapiens) (P49137 whole entry, looked up): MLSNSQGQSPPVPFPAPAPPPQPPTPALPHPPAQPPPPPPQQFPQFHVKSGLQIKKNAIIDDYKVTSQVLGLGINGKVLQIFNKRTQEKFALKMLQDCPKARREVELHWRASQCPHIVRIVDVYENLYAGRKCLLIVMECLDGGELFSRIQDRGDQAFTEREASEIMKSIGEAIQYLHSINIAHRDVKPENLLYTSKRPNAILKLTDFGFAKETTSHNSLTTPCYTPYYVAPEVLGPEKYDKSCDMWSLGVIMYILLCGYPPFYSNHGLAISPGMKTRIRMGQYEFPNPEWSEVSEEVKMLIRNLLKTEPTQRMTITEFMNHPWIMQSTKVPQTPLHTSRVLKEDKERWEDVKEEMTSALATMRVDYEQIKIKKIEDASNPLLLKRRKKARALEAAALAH

Chain of Mitogen-activated protein kinase 1 (Homo sapiens) (P28482 whole entry): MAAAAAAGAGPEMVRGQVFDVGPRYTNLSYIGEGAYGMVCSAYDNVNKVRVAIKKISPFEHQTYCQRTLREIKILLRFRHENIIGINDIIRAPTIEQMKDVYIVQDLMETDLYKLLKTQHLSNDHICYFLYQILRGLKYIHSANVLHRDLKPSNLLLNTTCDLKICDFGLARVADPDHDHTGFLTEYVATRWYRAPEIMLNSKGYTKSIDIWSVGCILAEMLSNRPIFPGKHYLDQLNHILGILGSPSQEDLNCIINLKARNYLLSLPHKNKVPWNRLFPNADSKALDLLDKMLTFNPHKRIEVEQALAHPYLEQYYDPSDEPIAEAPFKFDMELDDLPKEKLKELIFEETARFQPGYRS
Chain of Mitogen-activated protein kinase 3 (Homo sapiens) (P27361 whole entry): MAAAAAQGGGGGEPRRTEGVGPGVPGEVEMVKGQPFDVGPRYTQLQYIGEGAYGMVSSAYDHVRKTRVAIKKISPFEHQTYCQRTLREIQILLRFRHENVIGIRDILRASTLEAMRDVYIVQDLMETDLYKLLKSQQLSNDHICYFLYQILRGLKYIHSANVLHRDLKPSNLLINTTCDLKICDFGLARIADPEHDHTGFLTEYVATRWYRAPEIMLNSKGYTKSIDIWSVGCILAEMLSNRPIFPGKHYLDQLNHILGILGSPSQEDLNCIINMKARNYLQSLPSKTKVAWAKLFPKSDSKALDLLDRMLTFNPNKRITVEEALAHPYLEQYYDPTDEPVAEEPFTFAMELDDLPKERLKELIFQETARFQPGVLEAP
Chain of Tyrosine-protein kinase Lyn (Homo sapiens) (P07948 2-512 limits assumed): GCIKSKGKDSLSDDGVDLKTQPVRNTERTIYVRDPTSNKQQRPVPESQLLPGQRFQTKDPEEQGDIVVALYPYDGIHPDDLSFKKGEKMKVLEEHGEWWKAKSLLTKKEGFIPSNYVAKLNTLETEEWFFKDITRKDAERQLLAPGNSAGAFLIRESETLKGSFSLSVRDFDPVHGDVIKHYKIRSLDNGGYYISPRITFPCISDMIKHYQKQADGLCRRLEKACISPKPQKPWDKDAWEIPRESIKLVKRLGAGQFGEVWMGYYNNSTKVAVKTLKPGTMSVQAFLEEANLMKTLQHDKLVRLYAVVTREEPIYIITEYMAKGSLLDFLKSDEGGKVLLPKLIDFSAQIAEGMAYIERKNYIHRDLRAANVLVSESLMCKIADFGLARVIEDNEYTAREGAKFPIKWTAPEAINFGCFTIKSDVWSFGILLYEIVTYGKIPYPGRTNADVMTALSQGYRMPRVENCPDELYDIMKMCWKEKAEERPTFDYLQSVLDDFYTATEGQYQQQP

Structure (SMILES)	residual activity [1]	residual activity [2]	residual activity [3]	residual activity [4]	residual activity [5]	residual activity [6]	residual activity [7]
Cn1c2ccccc2c2c3c(c4c5ccccc5n(CCC#N)c4c21)CNC3=O	21%	9%	52%	48%	44%	–	–
N#C/C(=C1/Nc2ccccc2S1)c1ccnc(NCCc2cccnc2)n1	–	15%	–	–	–	–	–
Nc1ncnc2c1cnn2-c1ccccc1	95%	82%	82%	–	95%	80%	92%
O=c1c(-c2ccc(F)cc2)c(-c2ccncc2)[nH]n1-c1ccc(Cl)cc1	75%	38%	–	122%	–	66%	–
N#Cc1c(NC(=O)c2cccc3ccccc23)sc2c1CCCC2	90%	62%	–	–	92%	–	–
CC(C)[C@H](CO)Nc1nc(Nc2cc(N)cc(Cl)c2)c2ncn(C(C)C)c2n1	9%	-1%	91%	–	66%	82%	89%
CC(C)(C)c1nc2c3ccc(F)cc3c3c(=O)[nH]ccc3c2[nH]1	65%	20%	47%	–	–	64%	79%
COc1ccc(Cl)cc1NC(=O)Nc1cc(C)nc2ccccc12	89%	87%	–	–	–	–	80%
Cc1cc(C)c(/C=C2\C(=O)Nc3ccccc32)[nH]1	46%	8%	–	98%	101%	–	100%

Reference: ChEMBL document CHEMBL2218924, “A broad activity screen in support of a chemogenomic map for kinase signalling research and drug discovery” (Biochem J, 2013)
